The results in this text go back to PubChem BioAssay (NCI).

Molecules are shown by their SMILES. This is part of a sample that, as a whole, favours compounds with a hit. Of some 83,000 tested, about 20% had one in any assay.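 Each cell line was grown in a 96-well plate and treated with one concentration of compound for 48 hours. Values below 10 were considered active.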 Values without a mark were called inactive. Activity calls are given as the source filed them.

Holding throughout (assay): NCI-60 one-dose screen, 48 h (100 = growth as untreated, 0 = no growth, -100 = all killed)
Holding throughout (settings): 10 µM unless noted

Test [1] relates to BT-549 breast.
Test [2] concerns MDA-MB-435 melanoma.
For test [3], the system named is SW-620 colon.
Test [4] has as its system MCF7 breast.
The subject of test [5] is HCT-116 colon.
In test [6] the test system is HCC-2998 colon.
Test [7] concerns KM12 colon.

As to `CCOC(=O)CC[C@H](NC(=O)c1ccc(NC)c2ccccc12)C(=O)OCC`, the growth in test [1] is 100%; in test [2] it was 105%; in test [3], 93.6%; in test [4] it was 94.7%; in test [5] it was 92%; in test [6], 115%.

Turning to `CC(C)(C)c1ccc2oc(=O)n(SC(Cl)(Cl)Cl)c2c1`, the growth was 98.2% in test [1]; 107% in test [2]; 76.5% in test [3]; 86.4% in test [4]; 103% in test [5]; 96.5% in test [6].

Consider `O=C(Nc1nc(-c2ccccc2Cl)cs1)c1cc(-c2ccc(Br)cc2)nc2ccccc12`, for which the growth was 70.9% in test [1]; 64.5% in test [2]; 57% in test [3]; 29.4% in test [4]; 43.6% in test [5]; 63.9% in test [6].

Regarding `COc1ccc(/C=C/C(=O)/C=C(/C=C/c2ccc(OC)c(OC)c2)OB(F)F)cc1OC`, the growth in test [1] is 44.3%; in test [2] it was 8.23% (active); in test [3], -21.8% (active); in test [4] it was 20.1%; in test [5] it was -45.6% (active); in test [6], 102%.

Consider `O=C1NC(c2ccc(F)cc2)N=C2C(c3ccccc3)=NOC12` (stereo not given), for which the growth in test [1] was 106%; in test [2], 106%; in test [3] it was 106%; in test [4], 101%; in test [5], 103%; in test [6] it was 101%.

Regarding `CCCCc1ccc(N=Nc2ccc(OCC[N+](C)(C)C)cc2)cc1`, the growth in test [1] was 56.4%; in test [2], 88.6%; in test [3], 49.6%; in test [4], 85.1%; in test [5], 48.7%; in test [6], 25.6%.

`O=C1Nc2ccc(Cl)cc2/C1=N/c1nc(-c2ccc(Cl)cc2)cs1`: the growth in test [1] was 17.4%; in test [2] it was -82.3% (active); in test [3], 12.9%; in test [4], 5.81% (active); in test [5], 3.16% (active); in test [6], 9.52% (active).

For the molecule `C=C(C)[C@@H]1CC[C@]2(C(=O)OCCOCCOCC[P+](c3ccccc3)(c3ccccc3)c3ccccc3)CC[C@]3(C)[C@H](CC[C@@H]4[C@@]5(C)CC[C@H](OC(C)=O)C(C)(C)[C@@H]5CC[C@]43C)[C@@H]12`, the growth was -89.8% (active) in test [1]; -91.3% (active) in test [2]; -77.9% (active) in test [3]; -76% (active) in test [4]; -92.2% (active) in test [5]; -88.4% (active) in test [6].

In the case of `CCc1c(C(=O)N[C@@H](C(=O)OCc2ccccc2)C(C)O)[nH]c2ccc(Cl)cc12` (stereo not given in full), the growth in test [1] was 90.8%; in test [2], 87.9%; in test [3], 54.4%; in test [4], 65.6%; in test [5], 18.9%; in test [6], 101%.

For `O=c1[nH]c2ccccc2cc1-c1nc2ccc(Cl)cc2[nH]1`, the growth in test [1] was 43%; in test [2], 32.5%; in test [3], 42.5%; in test [4], 23.8%; in test [5], 22.2%; in test [6], 79.7%.

As to `C/C(=C\c1cnc(C)s1)[C@@H]1C[C@@H]2O[C@@H]2CCC[C@H](C)[C@H](O)[C@@H](C)C(=O)C(C)(C)[C@@H](O)CC(=O)O1`, the growth in test [1] was 39.4%; in test [2] it was 4.21% (active); in test [3], 34.8%; in test [4] it was 17.1%; in test [5], 18.4%; in test [6], 18.6%.

As to `CC(C)CSc1nc(Nc2ccccc2)c(C#N)c(-c2ccc(F)cc2)n1`, the growth in test [1] was 28%; in test [2] it was 77.4%; in test [3] it was 55.2%; in test [4], 69%; in test [5], 7.9% (active); in test [6], 69.1%.

`COc1ccc(-c2cc(C(=O)N3N=C(c4ccc(N)cc4)CC3c3ccc(OC)cc3)c3cc(OC)ccc3n2)cc1` (stereo not given): the growth in test [1] is 66.4%; in test [2] it was 3.45% (active); in test [3], 30.1%; in test [4], 14.2%; in test [5], 7.78% (active); in test [6] it was 91.6%. Also, in test [7], the growth was 22.5%.

Turning to `O=C(O)CCNC1CCCCC1`, the growth in test [1] was 99.6%; in test [2], 117%; in test [3], 101%; in test [4] it was 87.5%; in test [5], 92.6%; in test [6] it was 86.4%.

Regarding `O=C(CCl)N1CCCc2ccccc21`, the growth in test [1] was 97.1%; in test [2], 91.8%; in test [3], 99%; in test [4] it was 92%; in test [5], 95.9%; in test [6], 96.6%.

Turning to `O=C(O)c1ccc(-n2cc(/C=N/Nc3ccc(Cl)cc3Cl)c(-c3ccccc3)n2)cc1`, the growth in test [1] was 79.3%; in test [2], 95.5%; in test [3], 96.3%; in test [4], 69.8%; in test [5] it was 76.8%; in test [6], 101%.

Consider `O=c1[nH]nc(-c2ccccc2)c2sc(NC(=S)Nc3ccc(Cl)cc3)nc12`, for which the growth in test [1] was 92.6%; in test [2], 103%; in test [3], 98.1%; in test [4], 74.9%; in test [5], 87.8%; in test [6], 107%.

Regarding `O=C1CCC23OC(C(O)c4ccccc4N12)C1C(Br)=NOC13` (stereo not given), the growth in test [1] was 102%; in test [2], 96.2%; in test [3], 107%; in test [4], 96.5%; in test [5], 94.6%; in test [6], 100%.

Regarding `C=C1C(=O)O[C@H]2[C@H]1CC/C(COC(=O)CCCCCCCCC(=O)OC/C1=C/CC[C@@]3(C)O[C@H]3[C@H]3OC(=O)C(=C)[C@@H]3CC1)=C\CC[C@@]1(C)O[C@@H]21`, the growth in test [1] was 2.59% (active); in test [2], 8.17% (active); in test [3] it was 2.58% (active); in test [4], -37% (active); in test [5] it was -62.7% (active); in test [6], 44.2%.
